Screening results from PubChem.
FEN1 inh-1 = qHTS Assay for the Inhibitors of Human Flap endonuclease 1 (FEN1); Potency, µM (titrated, usually from 114 µM), for the others: at the top dose activity change, negative = inhibition, actives largely listed as inhibitors; P39748; 390,000 tested, 0.35% active; Recombinant FEN1 flap cleavage, fluorescence, 15 min; further: on the % scale 0 is the no-effect control and ±100 the full control effect; nearly all actives have a fitted effect of over 65% in size
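Compounds are tested as a concentration series against 10 nM FEN1; after a 15 min room-temperature preincubation, 50 nM substrate starts cleavage, with plate reads at 0 and 15 min. Normalized responses are fitted by a Hill equation.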
WRN helicase inh = qHTS for Inhibitors of WRN Helicase; WRN helicase unwinding, fluorescent forked duplex, kinetic; 360,000 tested, 0.46% active; Potency, µM (top dose mostly 114 µM), without a hit: at the highest dose activity change, negative = inhibition, most hits filed as inhibitors; further: on the % scale 0 is the no-effect control and ±100 the full control effect; nearly all actives have a fitted effect of over 55% in size
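Primary qHTS, 1536-well format. 20 nM WRN + compound, 15 min RT; start with 100 nM forked fluorophore/quencher duplex, 2 mM ATP (final); kinetic read ex 525/em 598 nm.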
BLM helicase inh = qHTS Assay for Inhibitors of Bloom's syndrome helicase (BLM) | RecQ-like DNA helicase BLM (Homo sapiens), P54132 | recombinant BLM DNA unwinding, fluorescence dequenching | Potency, µM (titrated, usually from 56.1 µM), for inactives: at the highest dose activity change, negative = inhibition, actives largely listed as inhibitors | 350,000 tested, 0.2% active | AID 2528, 2010;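 further: plate controls were vehicle for no effect and no enzyme for full effect; nearly all actives have a fitted effect of over 35% in size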
L3MBTL1 inh = qHTS Assay for the Inhibitors of L3MBTL1 | AlphaScreen L3MBTL1–H3K9me1 peptide binding | Potency, µM (series often up to 57.1 µM), without a hit: top-dose activity, negative = inhibition, most hits filed as inhibitors | 230,000 tested, 0.66% active | AID 485360, 2010; further: on the % scale 0 is the no-effect control and ±100 the full control effect; nearly all actives have a fitted effect of over 60% in size
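Read-out is AlphaScreen signal from streptavidin donor and nickel chelate acceptor beads (10 ug/mL final each) bridging L3MBTL1 (50 nM) and biotinylated K9-monomethylated H3(1-15) peptide (75 nM), after 30 min compound exposure at room temperature.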
RECQ1 inh = qHTS Assay for Inhibitors of RecQ-Like Dna Helicase 1 (RECQ1) | RECQ1 DNA unwinding, red fluorescence kinetic read | Potency, µM (series often up to 57.3 µM), without a hit: top-dose activity, negative = inhibition, actives largely listed as inhibitors | 240,000 tested, 0.54% active;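 further: plate controls were vehicle for no effect and no enzyme for full effect; nearly all actives have a fitted effect of over 30% in size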
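RECQ1T1 50 nM; forked duplex (20 bp + 30-nt ss tails) 200 nM, ATP 2 mM final; pH 8.0, 2 mM MgCl2, 2.5 ug/ml poly(dI-dC); 15 min compound preincubation; discontinuous kinetic read over 2 h at RT.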
FEN1 inh-2 = qHTS Assay for the Inhibitors of FEN1: Confirmatory Assay for Cherry-picked Compounds. shares compounds with FEN1 inh-1. FEN1 flap cleavage, TAMRA/BHQ2 fluorogenic DNA substrate. Potency, µM, usual class: inhibitors. 880 tested, 79% active; further: nearly all actives have a fitted effect of over 60% in size
Active calls of the source: *; i = inactive; ? = inconclusive; . = no result given; [ ] = another dose, or the depositor's remark. Most compounds without a hit are left out; they make up all but 0.99% or so of the library. The call rests on the fitted dose curve; in most records, active means well fitted curve in the direction sought with a large enough effect; inconclusive means small, poorly fitted or top-dose-only effect, or another doubt; inactive means no such curve, though single readings can be large; an effect the other way counts as inactive or inconclusive. Potency means the concentration at half of the fitted maximal effect.

SMILES | FEN1 inh-1 | WRN helicase inh | BLM helicase inh | L3MBTL1 inh | RECQ1 inh | FEN1 inh-2
CCn1cc(/C=C(\NC(=O)c2ccccc2Cl)C(=O)N2CCN(C)CC2)c2ccccc21 | 0% | -2% | 2% | . | . | .
Cc1c2ccncc2cc2c1[nH]c1ccccc12 | 18µM* | 1%[11.6 µM] | . | . | . | 17*
CCOc1cc(/C=C2\C(=O)N(CCC#N)N=C2C)ccc1OCC(N)=O | -5% | -13%[57.1 µM] | 1% | -4% | -28% | ?
Cc1ccc(-c2ccc(/C=N\NC(=O)c3cc4c(ccc5ccccc54)o3)o2)cc1[N+](=O)[O-] | -11% | -16% | -4% | 8% | i | .
O=C(c1cn(Cc2ccccc2)nc1-c1cccnc1)N1CCN(Cc2c(F)cccc2Cl)CC1 | 7% | 0% | . | ? | . | .
CC1(C)N=C(N)N=C(N)N1c1ccc(OCCCOc2ccccc2)c(Cl)c1 | 16% | -8% | 2% | -13% | -14% | .
Cc1cc(C)n2nc(C(=O)N/N=C/c3c4ccccc4cc4ccccc34)nc2n1 | 45µM* | ? | ? | 3% | -13% | ?
OCC(O)C(O)C(O)CO (centres undefined) | . | . | -1% | . | -11% | .
COc1ccc(NC(=O)c2ccc(Oc3ncccn3)cc2)cc1 | -7% | -2%[57.1 µM] | -10% | 2% | i | .
CNc1ccccc1 | -7% | 6% | . | -4% | 16% | .
NC(=S)n1[nH]c(-c2ccc([N+](=O)[O-])cc2)c(N=Nc2cccc([N+](=O)[O-])c2)c1=O | 45µM* | ? | 18µM* | ? | -2% | 43*
COc1ccc(CNc2ncnc3c2[nH]c2cc(OC)c(OC)cc23)cc1 | 35µM* | -25%[57.1 µM] | ? | -3% | -29% | 30*
Cc1cc(C)cc(N=Cc2ccc([N+](=O)[O-])s2)c1 | ? | -2%[11.6 µM] | -4% | 8.9µM* | 0% | 5.4*
COc1ccc2c(c1)-c1c(ssc1=S)C(C)(C)N2S(=O)(=O)c1ccc(C)cc1 | -2% | 5% | -6% | ? | -12% | .
CN(C)CCNC(=O)c1cccc2nc3cccc(F)c3nc12 | 14µM* | -18%[11.6 µM] | . | . | . | 19*
Cc1ccc(-c2noc(CSc3nnc(Cc4cccs4)n3-c3ccccc3)n2)cc1 | -22% | -5% | -8% | 2% | -9% | .
COc1ccc(NC(=O)c2coc3ccccc23)cc1OC | -5% | -2% | -8% | 1% | i | .
CC(=O)c1cccc(-n2nnnc2SCC(=O)Nc2cc(C)on2)c1 | -2% | 0%[57.1 µM] | -8% | . | . | .
COc1ccc2[nH]c3c(=O)n(CCCCC(=O)NCCN4CCCC4)c(=S)[nH]c3c2c1 | ? | ? | -27% | . | -19% | ?
NCCCNc1ncnc2ccc(-c3ccc4c(c3)OCO4)cc12 | . | . | . | . | . | 38*
Cc1ccccc1NC(=O)N1CCc2ccccc2C1 | 18% | 8% | -1% | 2% | 25% | .
COc1ccc(CCNC(=O)Cn2nc(C)c3c(C)n(-c4ccc(C)cc4)nc3c2=O)c(OC)c1 | ? | . | ? | -1% | . | 48*
COc1cccc(NC(=S)NC(=O)/C=C/c2ccco2)c1 | -9% | ? | -16% | -27% | . | .
COc1ccc(/C=C2\C(=O)NC(=S)N2C(=O)c2ccc(C)cc2)cc1 | ? | 56µM* | 25µM* | -14% | 17% | 76*
CC(OC(=O)c1ccc([N+](=O)[O-])s1)C(=O)NC1CCCCC1C (centres undefined) | -20% | 2%[11.6 µM] | . | -24% | . | 12*
SMILES | FEN1 inh-1 | WRN helicase inh | BLM helicase inh | L3MBTL1 inh | RECQ1 inh | FEN1 inh-2
Cc1csc2c1c(=O)n(O)c(=O)n2Cc1ccccc1 | . | . | . | . | . | 0.11*
CC1OC(Oc2c(-c3cc(O)c(O)c(O)c3)oc3cc(O)cc(O)c3c2=O)C(O)C(O)C1O (centres undefined) | 2.2µM* | -3%[11.6 µM] | -8% | ? | 1% | 2.7*
CC(=O)Nc1sc2c(c1-c1nc3ccccc3s1)CN(C(C)C)CC2 | 6.3µM* | . | . | 16% | . | 11*
O=C(COC(=O)/C=C/c1ccc(F)cc1)NCc1ccc2c(c1)OCO2 | 2% | 3% | . | 9% | . | .
Cc1ccc(C(=O)NCCn2c(C)cc3ccccc32)cc1C | -7% | . | -6% | . | . | .
CC1=NN2C(=N)/C(=C\c3ccc(SCc4ccccc4)o3)C(=O)N=C2S1 | -7% | ? | -13% | . | -17% | .
NNC(=O)CCN1CCN(Cc2ccccc2)CC1 | 3% | 6% | -3% | -1%[11.4 µM] | i | .
COCCN(Cc1ccc(C)c(Br)c1)S(=O)(=O)c1ccc2[nH]c(=O)ccc2c1 | 14% | . | -5% | . | . | .
COc1ccc2c(c1)c(/C=C/c1cc[n+](C)cc1)cn2C | ? | -36% | 57% | . | . | 43*
Cc1c(N=Nc2c(-c3ccc([N+](=O)[O-])cc3)[nH]n(C(N)=S)c2=O)cccc1[N+](=O)[O-] | ? | ? | -10% | -6% | i | 67*
Cc1c(NC(=O)C(C)OC(=O)c2ccc([N+](=O)[O-])s2)c(=O)n(-c2ccccc2)n1C (centres undefined) | -2% | 0%[11.6 µM] | -8% | -20% | -8% | 6*
CC(=O)Nc1sc2c(c1-c1nc3ccccc3s1)CCCN(C(C)C)C2 | . | . | . | . | . | 7.6*
CC1=C/C(=C(\c2ccc(O)c(C)c2)c2ccccc2S(=O)(=O)O)C=CC1=O | 3% | 17% | -3% | -2% | . | .
CCOc1ccc2nc(NC3=NC(C)(C)C=C(C)N3)nc(C)c2c1 | 40µM* | 86% | 120% | . | 14% | 17*
Oc1ccc(/C=N/N=C(c2ccccc2)c2ccccc2)c(O)c1O | ? | 6.7µM* | ? | 3.5µM* | -17% | 48*
Cc1ccc(CN2C(=O)N/C(=C/c3ccc(-c4ccc(C(=O)O)cc4)o3)C2=O)cc1 | ? | -6%[11.6 µM] | -4% | . | 7% | .
